Assay results as given in ChEMBL document CHEMBL3988442, “University of Dundee, Small-Polar-MMV Screening Library” (2021).
In all, about 48,000 compounds went through this assay and about 13,000 (27%) showed an effect of 50% or more. The list shows a part of the results.

What follows are molecules tested on Wolbachia pipientis (assay: Anti-Wolbachia Cell-Based Screen). Conditions: 5 µM.
Assay type: functional
Set-up: scale not given: in the data most compounds retested in dose-response had high values

Row | SMILES | Percent Effect [%]
1 | CC(C)N1CCCC(N2CCOC3(CCCC3)C2)C1=O (centres undefined) | -1.206
2 | CN(C)C(=O)CCC[S+]([O-])Cc1ccc(Cl)c(Cl)c1 (centres undefined) | -0.5151
3 | CC(C)(C)c1cnc(CN2CCCS(=O)(=O)CC2)o1 | -0.7322
4 | Cc1cnn(C(C)C2CC2)c1NC(=O)c1ncccc1O (centres undefined) | 16.76
5 | CCc1nc(CCNS(=O)(=O)c2cccc(C(=O)N(C)CC)c2)cs1 | 4.281
6 | O=C1CN(Cc2nnc(-c3ccc(Br)o3)o2)CCN1 | -7.381
7 | CN1CC(C(=O)NCCc2ccc(F)c(Br)c2)CC1=O (centres undefined) | 95.91
8 | O=C(NC1(c2cccc(F)c2)CCOCC1)c1ccoc1 | -9.671
9 | CC(C)c1ccn(C2(C(=O)O)CCN(c3ccncc3F)CC2)n1 | -3.994
10 | Cc1cc(=O)n2nc(Oc3ccc(Cl)c(C)c3)sc2n1 | 81.92
11 | Cc1cc2cccc(C(=O)N3CC[C@](C)(O)[C@H](C)C3)c2o1 | 15.88
12 | O=C1N(Cc2ccc(F)c(F)c2)CCCC12CCN(C1CCCCC1)C2 (centres undefined) | -2.682
13 | CCC(C)N(Cc1ccc(C)cc1)Cc1c[nH]c(C)n1 (centres undefined) | 14.09
14 | Cn1cc(C(=O)N2CC[C@@H]3[C@@H]2CCN3Cc2ccccc2)cn1.O=C(O)C(F)(F)F | -15.71
15 | COCCNC(=O)Cn1c(C)cc2nc(SC)n(CC(C)C)c(=O)c21 | 0.09267
16 | CCc1cc(N2CCC(NCCSc3nnnn3C)CC2)nc(C)n1 | 4.673
17 | O=C1CCOCCN1Cc1ccc(Cl)c(Cl)c1 | 9.877
18 | COc1ccc(CN(CCC#N)CCN2CCOCC2)c(OC)c1 | 118.6
19 | CCOc1ccc(Cl)cc1C(C(=O)O)N1CCC(CO)CC1 (centres undefined) | -16.74
20 | CCNC(=O)[C@@H]1C[C@@H](NC(=O)c2ccc(C)s2)CN1Cc1ccccn1 | 112.7
21 | O=C1O[C@@H]2CN(Cc3cccc(O)c3)C[C@@H]2N1CCCN1CCOCC1 | 15.85
22 | Cc1ccc2[nH]c(CNC(=O)C3CC4(CCNCC4)CN3C)nc2c1C (centres undefined) | 105.7
23 | CCOc1ccc(N2CCCN=C2NC(=O)c2cccc(Cl)c2)cc1 | -0.7192
24 | CCC(C)N(Cc1sccc1C)C(=O)c1ccc(S(C)(=O)=O)cc1 (centres undefined) | 114.6
25 | Cc1cc(NS(=O)(=O)c2ccc(C(=O)O)cc2F)ccc1F | 102.3
26 | CCC(=O)Nc1nnc(CCCOc2ccccc2)s1 | -6.738
27 | O=C(O)C1(n2ccc(-c3ccco3)n2)CCN(Cc2ccsc2)CC1 | 105.5

Row | SMILES | Percent Effect [%]
28 | C1CC(c2noc(C3CC3)n2)CN(Cc2noc(C3CC3)n2)C1 (centres undefined) | 0.1706
29 | CCN(Cc1ccc2c(c1)OCO2)S(=O)(=O)N(C)C | 94.54
30 | COCC(=O)N1Cc2nccn2CC(CN(C)Cc2cccnc2)C1 (centres undefined) | 3.316
31 | COCC(=O)N1CCC(c2nc3ccc(-c4ccccc4)cn3n2)CC1 | 4.971
32 | CCCNC(=O)C(C)Oc1ccccc1 (centres undefined) | 7.787
33 | CC(CNc1cncc(-n2cccn2)n1)N(C)c1ccccc1 (centres undefined) | 0.6159
34 | COCCCC1CCCCN1Cc1cn2cc(C)ccc2n1 (centres undefined) | 95.19
35 | Cc1cc(C(=O)N2CCC3(C2)CN(c2cccnc2)C(=O)CN3C)[nH]n1.O=C(O)C(F)(F)F.O=C(O)C(F)(F)F (centres undefined) | 112
36 | Cn1ccnc1CN1CCO[C@H]2C(CNC(=O)c3ccco3)CC[C@@H]21.O=C(O)C(F)(F)F (some centres undefined) | -4.038
37 | CC1CN(CC2CCCC2)CCN1c1ccc2nncn2n1 (centres undefined) | -0.9162
38 | NC(=O)CCn1ccc(NC(=O)c2ccc(Br)o2)n1 | -16.68
39 | O=C(CCc1ccncc1)Nc1ccc(OCC2CCOCC2)cc1 | 5.919
40 | CSCC[C@H](N)C(=O)NCc1cc2n(n1)CCCN(C(=O)C1CCC1)C2 | 51.59
41 | CCn1c(Cn2cccn2)nnc1C1CCN(Cc2ccc(C)o2)CC1 | 4.312
42 | Cn1cc(Cl)c(CN2CCn3nc(C(=O)Nc4ccccc4)cc3C2)n1 | -7.275
43 | CS(=O)(=O)N1CCC(NC(=O)COc2ccc3ccccc3c2)CC1 | 103.7
44 | Cc1cc(Cn2cc(C#N)c(=O)c3ccccc32)on1 | -11.07
45 | CC(C)CN1Cc2cccc(NC(=O)Cc3ccon3)c2C1 | -9.701
46 | Cc1ccc(NC2CCN(C(=O)COc3cccc(F)c3)CC2)nn1 | 99.48
47 | CCc1nc(N)sc1C(=O)N1CCCC(CCc2ccccc2C)C1 (centres undefined) | 1.755
48 | CCCc1noc(CN(C)Cc2ccc3c(c2)OCO3)n1 | -4.394
49 | Cc1ccccc1CSc1nc(N)cc(N2CC[C@@H](O)C2)n1 | 2.755
50 | CCSCCC(=O)NCc1cc2n(n1)CCN(C(=O)N(C)C)C2 | -0.2016
51 | Cc1nc(CN2CCN(C(=O)c3scnc3C)CC2)cs1 | 142.4
52 | CN1CCC(Cc2noc(-c3cn(Cc4ccc(F)cc4)nn3)n2)CC1 | -9.878
53 | CCn1c(C2CCCN(Cc3ccc(F)cc3Cl)C2)nn(C)c1=O (centres undefined) | -0.1084
54 | Cc1ccccc1CN(Cc1ccncc1)CC(C)C | -4.812
